Conditions in all cases: mRNA level, 48 h; actives raise or lower the signal
Read-out in test [1]: Bcl-2 (BAD) gene, BAD (gene 572)
In words: LTEA_HepaRG_BAD: Life Technologies and Expression Analysis (LTEA) Assay for Bcl-2 (BAD) gene using HepaRG (AID 2283469). In outline: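 HepaRG, 48 h exposure, 8-pt half-log curve from 100 uM in 0.5% DMSO, duplicates. Readout: TaqMan qRT-PCR for BAD mRNA, housekeeping-normalised (ACTB/GAPDH/POLR2A); gain or loss fitted against DMSO baseline.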

Read-out in test [2]: Bcl-2 (BAX) gene, BAX (gene 581)
In words: LTEA_HepaRG_BAX: Life Technologies and Expression Analysis (LTEA) Assay for Bcl-2 (BAX) gene using HepaRG (AID 2283470). In outline:
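qRT-PCR read-out of BAX mRNA, normalized to three housekeeping genes, after 48 h chemical exposure of human HepaRG cells in serum-free induction medium; eight-point half-log series, top 100 uM, 0.5% DMSO vehicle; bidirectional fit versus DMSO.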

Read-out in test [3]: adenosine kinase (ADK) gene, ADK (gene 132)
In words: LTEA_HepaRG_ADK: Life Technologies and Expression Analysis (LTEA) Assay for adenosine kinase (ADK) gene using HepaRG (AID 2283471). Summed up: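 ADK expression quantified by qRT-PCR, normalised to three housekeeping genes, after 48 h exposure of HepaRG cells to eight concentrations (top 100 uM, half-log steps, duplicate, 0.5% DMSO). Up- or down-regulation fitted relative to vehicle.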

Read-out in test [4]: Alpha-fetoprotein (AFP) gene, AFP (gene 174)
Description: LTEA_HepaRG_AFP: Life Technologies and Expression Analysis (LTEA) Assay for Alpha-fetoprotein (AFP) gene using HepaRG (AID 2283472). In outline:
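qRT-PCR (Fluidigm TaqMan) readout of AFP transcript, normalized to three housekeeping genes, fitted bidirectionally against 0.5% DMSO baseline. HepaRG cells received chemicals for 48 h in serum-free induction medium, top concentration 100 uM, half-log steps.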

Read-out in test [5]: BCL2L11 (gene 10018)
Description: LTEA_HepaRG_BCL2L11: Life Technologies and Expression Analysis (LTEA) Assay for Bcl-2 (BCL2L11) gene using HepaRG (AID 2283473). Summed up:
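BCL2L11 transcript levels are measured by Fluidigm qRT-PCR, normalized to three housekeeping genes. HepaRG cultures were plated 48 h, then treated 48 h with test chemical (top 100 uM, half-log, 0.5% DMSO vehicle); curves were fitted bidirectionally against DMSO.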

Read-out in test [6]: Apolipoprotein A-V (APOA5) gene, APOA5 (gene 116519)
Description: LTEA_HepaRG_APOA5: Life Technologies and Expression Analysis (LTEA) Assay for Apolipoprotein A-V (APOA5) gene using HepaRG (AID 2283474). Summed up: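 APOA5 transcript levels were quantified by qRT-PCR, normalized to three housekeeping genes, after 48 h chemical treatment of HepaRG cells (8 points, 100 uM maximum, half-log steps, 0.5% DMSO). Curves fitted in both directions against vehicle.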

Read-out in test [7]: Apoptosis regulator Bcl-2 (Homo sapiens) (UniProt P10415)
In words: LTEA_HepaRG_BCL2: Life Technologies and Expression Analysis (LTEA) Assay for Bcl-2 gene using HepaRG (AID 2283475). In outline: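 qRT-PCR read-out (Fluidigm TaqMan) of BCL2 transcript, normalised to three housekeeping genes, after 48 h chemical exposure of HepaRG cells; 8-point half-log series, top 100 uM, 0.5% DMSO vehicle. Gain or loss of signal fitted relative to DMSO baseline.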

Read-out in test [8]: Bcl-2 (BID) gene, BID (gene 637)
Description: LTEA_HepaRG_BID: Life Technologies and Expression Analysis (LTEA) Assay for Bcl-2 (BID) gene using HepaRG (AID 2283476). Summed up:
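HepaRG, 48 h exposure, 8-pt half-log series, top 100 uM, 0.5% DMSO vehicle, duplicates. Readout: BID mRNA by TaqMan qRT-PCR; housekeeping-normalized; bidirectional curve fit vs DMSO baseline.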

Read-out in test [9]: Caspase-3 (Homo sapiens) (UniProt P42574)
Description: LTEA_HepaRG_CASP3: Life Technologies and Expression Analysis (LTEA) Assay for cysteine-aspartic acid protease (CASP3) using HepaRG (AID 2283477). Summed up:
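Expression of CASP3 was quantified by TaqMan qRT-PCR against three housekeeping genes (ACTB, GAPDH, POLR2A), bidirectionally versus 0.5% DMSO. HepaRG cultures received compounds in duplicate, top 100 uM with half-log steps, for 48 h in serum-free induction medium.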

Read-out in test [10]: Cytochrome P450 (CYP24A1), CYP24A1 (gene 1591)
In words: LTEA_HepaRG_CYP24A1: Life Technologies and Expression Analysis (LTEA) Assay for Cytochrome P450 (CYP24A1) using HepaRG (AID 2283478). Summed up: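 mRNA of CYP24A1 quantified by TaqMan qRT-PCR (ACTB/GAPDH/POLR2A normalization) after 48 h chemical exposure of HepaRG cells, top concentration 100 uM, half-log steps, 0.5% DMSO vehicle, duplicates. Curves fitted bidirectionally against DMSO baseline.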

Read-out in test [11]: Cytochrome P450 (CYP1A2), CYP1A2 (gene 1544)
Description: LTEA_HepaRG_CYP1A2: Life Technologies and Expression Analysis (LTEA) Assay for Cytochrome P450 (CYP1A2) using HepaRG (AID 2283479). In outline: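 CYP1A2 transcript measured by TaqMan qRT-PCR against three housekeeping genes after 48-hour chemical exposure of HepaRG cells. Eight-point half-log series topping at 100 uM in 0.5% DMSO, duplicates; gain or loss fitted relative to vehicle.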

Read-out in test [12]: Cytochrome P450 (CYP2B6), CYP2B6 (gene 1555)
In words: LTEA_HepaRG_CYP2B6: Life Technologies and Expression Analysis (LTEA) Assay for Cytochrome P450 (CYP2B6) using HepaRG (AID 2283481). In outline: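 CYP2B6 transcript level quantified by qRT-PCR against three housekeeping genes, fitted bidirectionally relative to DMSO. HepaRG cultures received chemicals for 48 h, 8-point half-log series from 100 uM in 0.5% DMSO, duplicate wells, serum-free induction medium.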

Read-out in test [13]: Cytochrome P450 2C19 (Homo sapiens) (UniProt P33261)
Description: LTEA_HepaRG_CYP2C19: Life Technologies and Expression Analysis (LTEA) Assay for CYP2C19 using HepaRG (AID 2283482). Summed up: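 CYP2C19 transcript levels by qRT-PCR, normalized to three housekeeping genes, in HepaRG cells after 48 h chemical exposure. Eight-point half-log series topping at 100 uM, 0.5% DMSO vehicle. Increases and decreases both fitted against DMSO.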

Read-out in test [14]: CYP2C8 (gene 1558)
Description: LTEA_HepaRG_CYP2C8: Life Technologies and Expression Analysis (LTEA) Assay for CYP2C8 using HepaRG (AID 2283483). In outline:
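HepaRG (human liver line), 48 h chemical exposure, 8-pt half-log series from 100 uM, 0.5% DMSO vehicle. Readout: CYP2C8 transcript by qRT-PCR, housekeeping-normalized. Bidirectional fit vs DMSO baseline.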

Read-out in test [15]: CYP2C9 (gene 1559)
In words: LTEA_HepaRG_CYP2C9: Life Technologies and Expression Analysis (LTEA) Assay for CYP2C9 using HepaRG (AID 2283484). Summed up: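 HepaRG, 48 h dosing, 8-pt half-log series, top 100 uM, 0.5% DMSO vehicle. Read-out: CYP2C9 transcript by TaqMan qRT-PCR, housekeeping-normalized (ACTB/GAPDH/POLR2A). Gain or loss fitted vs DMSO baseline.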

Read-out in test [16]: CYP2E1 (gene 1571)
Description: LTEA_HepaRG_CYP2E1: Life Technologies and Expression Analysis (LTEA) Assay for CYP2E1 using HepaRG (AID 2283485). Summed up:
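CYP2E1 transcript was measured by TaqMan qRT-PCR in human HepaRG cultures after 48 h chemical exposure (top 100 uM, half-log steps, 0.5% DMSO vehicle). Housekeeping-gene normalization; gain or loss fitted relative to DMSO baseline.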

Read-out in test [17]: CYP4A11 (gene 1579)
Description: LTEA_HepaRG_CYP4A11: Life Technologies and Expression Analysis (LTEA) Assay for CYP4A11 using HepaRG (AID 2283486). In outline:
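Readout is CYP4A11 transcript level by qRT-PCR, normalized to three housekeeping genes and fitted bidirectionally against 0.5% DMSO. Human HepaRG cells were treated 48 h, in duplicate, with an 8-point half-log series topping at 100 uM.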

Read-out in test [18]: Cytochrome P450 3A4 (Homo sapiens) (UniProt P08684)
In words: LTEA_HepaRG_CYP3A4: Life Technologies and Expression Analysis (LTEA) Assay for CYP3A4 using HepaRG (AID 2283487). In outline:
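Differentiated HepaRG cells, plated 48 h, then dosed 48 h in serum-free induction medium with 0.5% DMSO, 8 half-log concentrations up to 100 uM, duplicate. CYP3A4 mRNA by qRT-PCR, normalized to ACTB/GAPDH/POLR2A; bidirectional fit versus DMSO.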

Read-out in test [19]: DNA damage-inducible transcript 3 (DDIT3), DDIT3 (gene 1649)
Description: LTEA_HepaRG_DDIT3: Life Technologies and Expression Analysis (LTEA) Assay for DNA damage-inducible transcript 3 (DDIT3) using HepaRG (AID 2283488). In outline: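 qRT-PCR readout (Fluidigm TaqMan), housekeeping-normalized to ACTB, GAPDH, POLR2A. HepaRG cells, 48 h exposure, 8-point half-log series from 100 uM in 0.5% DMSO, duplicates. Gain or loss of signal fitted against DMSO baseline.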

Read-out in test [20]: cysteine-aspartic acid protease (CASP8), CASP8 (gene 841)
Description: LTEA_HepaRG_CASP8: Life Technologies and Expression Analysis (LTEA) Assay for cysteine-aspartic acid protease (CASP8) using HepaRG (AID 2283480). In outline: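 qRT-PCR readout of CASP8 mRNA, normalized to three housekeeping genes, after 48 h chemical exposure of HepaRG cells; 8-point half-log series, top 100 uM, 0.5% DMSO vehicle. Bidirectional curve fitting against DMSO baseline.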

Each structure is given as a SMILES string. Activity calls are given as the source filed them. How the source made its calls: active means hit-call score of the fitted dose curve at least 0.9, where 1 is the maximum; inactive means score below 0.9.

Sequence of Cytochrome P450 3A4 (Homo sapiens) (P08684 whole entry, looked up): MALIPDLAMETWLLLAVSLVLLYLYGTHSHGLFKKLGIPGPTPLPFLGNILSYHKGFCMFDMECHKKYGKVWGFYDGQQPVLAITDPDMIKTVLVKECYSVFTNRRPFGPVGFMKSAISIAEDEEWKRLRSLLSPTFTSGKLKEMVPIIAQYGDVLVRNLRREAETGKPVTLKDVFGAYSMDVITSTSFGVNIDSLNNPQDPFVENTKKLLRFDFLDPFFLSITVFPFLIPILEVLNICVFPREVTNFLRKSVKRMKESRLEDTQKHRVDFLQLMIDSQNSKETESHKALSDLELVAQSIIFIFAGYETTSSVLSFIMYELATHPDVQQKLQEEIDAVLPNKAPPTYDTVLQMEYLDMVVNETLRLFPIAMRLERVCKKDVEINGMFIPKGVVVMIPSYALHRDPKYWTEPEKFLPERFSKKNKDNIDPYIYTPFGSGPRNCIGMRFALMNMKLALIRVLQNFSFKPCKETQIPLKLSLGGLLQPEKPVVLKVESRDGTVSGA
Sequence of Apoptosis regulator Bcl-2 (Homo sapiens) (P10415 whole entry, looked up): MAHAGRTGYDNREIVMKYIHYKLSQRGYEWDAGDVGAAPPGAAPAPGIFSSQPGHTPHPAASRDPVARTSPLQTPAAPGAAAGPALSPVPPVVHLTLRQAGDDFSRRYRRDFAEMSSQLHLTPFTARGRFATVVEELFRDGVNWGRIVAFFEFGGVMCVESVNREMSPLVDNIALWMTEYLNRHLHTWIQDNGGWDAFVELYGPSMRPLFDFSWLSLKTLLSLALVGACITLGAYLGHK
Sequence of Cytochrome P450 2C19 (Homo sapiens) (P33261 whole entry, looked up): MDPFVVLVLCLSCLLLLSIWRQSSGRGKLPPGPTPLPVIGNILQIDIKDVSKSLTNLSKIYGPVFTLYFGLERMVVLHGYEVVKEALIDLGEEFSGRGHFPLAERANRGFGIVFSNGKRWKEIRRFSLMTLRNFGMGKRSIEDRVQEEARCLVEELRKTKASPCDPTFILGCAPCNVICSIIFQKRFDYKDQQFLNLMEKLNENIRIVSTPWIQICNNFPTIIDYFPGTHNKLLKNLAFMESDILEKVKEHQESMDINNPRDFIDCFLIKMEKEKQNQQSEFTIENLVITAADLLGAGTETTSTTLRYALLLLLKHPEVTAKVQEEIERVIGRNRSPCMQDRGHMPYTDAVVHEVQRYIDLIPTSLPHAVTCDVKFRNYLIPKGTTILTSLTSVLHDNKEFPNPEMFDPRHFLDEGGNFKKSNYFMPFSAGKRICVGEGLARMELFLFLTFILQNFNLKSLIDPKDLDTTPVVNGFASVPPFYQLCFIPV
Sequence of Caspase-3 (Homo sapiens) (P42574 whole entry, looked up): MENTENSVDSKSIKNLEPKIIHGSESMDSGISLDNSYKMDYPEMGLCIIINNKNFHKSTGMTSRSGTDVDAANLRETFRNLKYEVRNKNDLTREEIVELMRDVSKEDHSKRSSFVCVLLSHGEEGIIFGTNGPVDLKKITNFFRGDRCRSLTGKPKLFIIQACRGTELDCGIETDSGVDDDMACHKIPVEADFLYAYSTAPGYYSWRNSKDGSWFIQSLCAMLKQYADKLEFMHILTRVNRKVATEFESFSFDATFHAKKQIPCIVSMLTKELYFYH

Consider `Cc1c(C(=O)O)c(O)cc2c1C(=O)c1c(O)c([C@@H]3O[C@H](CO)[C@@H](O)[C@H](O)[C@H]3O)c(O)c(O)c1C2=O`, for which the call in test [1], in test [2], in [3], in [4], in test [5] and in test [6] was inactive. Also, the result in test [7], in test [8], in [9], in test [10], in test [11] and in [12] was inactive. In addition, the molecule was classed as inactive in test [13], in [14], in test [15], in [16], in test [17] and in test [18]. The molecule was called inactive in [19].

Regarding `CCCCCCC(=O)OCC`, the outcome in test [1], in test [2], in test [3], in [4], in test [5] and in test [6] was inactive. Also, the molecule was classed as inactive in [7], in test [8], in test [9], in test [10], in test [20] and in [14]. For the same molecule, the result in test [15], in test [16], in [17], in [18] and in test [19] was inactive. Moreover, the AC50 in [11] was 23 µM (active); in [13] it was 8.96 µM (active).

Consider `CC(CO)OC(C)CO` (stereo not drawn) (tested in a mixture with another compound), for which the molecule was called inactive in test [1], in test [2], in [3], in test [4], in test [5] and in test [6]. The molecule was called inactive in test [7], in test [8], in test [9], in test [10], in test [11] and in [20]. Further, the outcome in test [12], in test [13], in test [14], in test [15], in test [16] and in test [17] was inactive. Moreover, the molecule was called inactive in [18] and in test [19].
